Assay results reported in PubChem BioAssay (Tox21).
Where “and” joins values, the source holds several entries; their conditions need not be identical. Equal values may be shown once. Records with an inconclusive call do not appear. A call without a number means that no potency is given here. Values without a mark were called inactive. Calls of active or inactive are those of the source. The call rests on the fitted dose curve; in most records, active means well fitted curve in the direction sought with a large enough effect in the repeat runs; inconclusive means weak or mixed curves; inactive means no such curve, though single readings can be large; an effect the other way counts as inactive or inconclusive.

Key:
[1] = biological target: Cytochrome P450 1A2 (Homo sapiens) (UniProt P05177); experiment: Cytochrome P450 Family 1 Subfamily A Member 2 (CYP1A2) small molecule antagonists: luciferase reporter qHTS assay (AID 1671199); on activity change, negative = inhibition: series mostly up to about 120 µM
Chain of Cytochrome P450 1A2 (Homo sapiens) (P05177 whole entry, looked up): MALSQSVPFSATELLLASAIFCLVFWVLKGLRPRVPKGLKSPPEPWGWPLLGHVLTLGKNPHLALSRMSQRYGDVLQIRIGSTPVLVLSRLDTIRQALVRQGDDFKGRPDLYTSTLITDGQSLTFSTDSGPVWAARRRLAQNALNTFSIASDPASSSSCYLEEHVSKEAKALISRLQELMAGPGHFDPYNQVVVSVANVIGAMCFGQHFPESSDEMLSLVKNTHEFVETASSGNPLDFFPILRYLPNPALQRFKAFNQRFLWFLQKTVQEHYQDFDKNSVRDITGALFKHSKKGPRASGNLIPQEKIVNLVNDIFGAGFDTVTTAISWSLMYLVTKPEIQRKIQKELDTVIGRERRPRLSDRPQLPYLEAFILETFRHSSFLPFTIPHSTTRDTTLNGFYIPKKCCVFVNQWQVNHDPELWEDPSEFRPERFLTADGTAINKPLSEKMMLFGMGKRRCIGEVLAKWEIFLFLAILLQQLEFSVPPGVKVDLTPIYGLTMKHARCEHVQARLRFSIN
Outline: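 Room-temperature CYP1A2 reaction with proluciferin substrate: compounds added from DMSO, 10 min preincubation, NADPH regeneration for 1 h. Luciferin detection reagent then added; luminescence recorded as RLU.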

[2] = biological target: Cytochrome P450 3A4 (Homo sapiens) (UniProt P08684); experiment: Cytochrome P450 Family 3 Subfamily A Member 4 (CYP3A4) small molecule antagonists: luciferase reporter qHTS assay (AID 1671201); on activity change, negative = inhibition: series mostly up to about 120 µM
Chain of Cytochrome P450 3A4 (Homo sapiens) (P08684 whole entry, looked up): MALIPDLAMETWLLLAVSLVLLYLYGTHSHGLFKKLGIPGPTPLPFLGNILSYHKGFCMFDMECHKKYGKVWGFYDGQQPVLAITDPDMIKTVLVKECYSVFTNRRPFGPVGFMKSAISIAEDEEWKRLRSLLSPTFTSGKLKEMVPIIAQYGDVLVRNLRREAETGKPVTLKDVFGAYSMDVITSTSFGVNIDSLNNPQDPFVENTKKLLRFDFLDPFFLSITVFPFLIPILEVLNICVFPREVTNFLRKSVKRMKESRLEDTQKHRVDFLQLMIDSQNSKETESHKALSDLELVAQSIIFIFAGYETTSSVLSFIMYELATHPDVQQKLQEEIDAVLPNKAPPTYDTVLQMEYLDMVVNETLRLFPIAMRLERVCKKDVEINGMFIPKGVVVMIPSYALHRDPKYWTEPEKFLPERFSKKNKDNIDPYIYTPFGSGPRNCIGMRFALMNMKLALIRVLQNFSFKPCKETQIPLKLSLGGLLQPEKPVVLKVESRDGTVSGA
Outline: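 Inhibition of CYP3A4 is measured as loss of light: the enzyme converts a proluciferin substrate to luciferin, detected luminescently. Reaction ran 1 h at room temperature with NADPH regeneration after a 10 min compound preincubation.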

[3] = biological target: Voltage-gated inwardly rectifying potassium channel KCNH2 (Homo sapiens) (UniProt Q12809); experiment: Human Ether-a-go-go-Related Gene (hERG) channel small molecule antagonists: fluorescence cell-based qHTS assay (AID 1671200);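 on activity change, negative = inhibition: hERG-expressing U2OS cells given a thallium stimulus after FluxOR II dye loading; series mostly up to about 77 µM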
Chain of Voltage-gated inwardly rectifying potassium channel KCNH2 (Homo sapiens) (Q12809 whole entry, looked up): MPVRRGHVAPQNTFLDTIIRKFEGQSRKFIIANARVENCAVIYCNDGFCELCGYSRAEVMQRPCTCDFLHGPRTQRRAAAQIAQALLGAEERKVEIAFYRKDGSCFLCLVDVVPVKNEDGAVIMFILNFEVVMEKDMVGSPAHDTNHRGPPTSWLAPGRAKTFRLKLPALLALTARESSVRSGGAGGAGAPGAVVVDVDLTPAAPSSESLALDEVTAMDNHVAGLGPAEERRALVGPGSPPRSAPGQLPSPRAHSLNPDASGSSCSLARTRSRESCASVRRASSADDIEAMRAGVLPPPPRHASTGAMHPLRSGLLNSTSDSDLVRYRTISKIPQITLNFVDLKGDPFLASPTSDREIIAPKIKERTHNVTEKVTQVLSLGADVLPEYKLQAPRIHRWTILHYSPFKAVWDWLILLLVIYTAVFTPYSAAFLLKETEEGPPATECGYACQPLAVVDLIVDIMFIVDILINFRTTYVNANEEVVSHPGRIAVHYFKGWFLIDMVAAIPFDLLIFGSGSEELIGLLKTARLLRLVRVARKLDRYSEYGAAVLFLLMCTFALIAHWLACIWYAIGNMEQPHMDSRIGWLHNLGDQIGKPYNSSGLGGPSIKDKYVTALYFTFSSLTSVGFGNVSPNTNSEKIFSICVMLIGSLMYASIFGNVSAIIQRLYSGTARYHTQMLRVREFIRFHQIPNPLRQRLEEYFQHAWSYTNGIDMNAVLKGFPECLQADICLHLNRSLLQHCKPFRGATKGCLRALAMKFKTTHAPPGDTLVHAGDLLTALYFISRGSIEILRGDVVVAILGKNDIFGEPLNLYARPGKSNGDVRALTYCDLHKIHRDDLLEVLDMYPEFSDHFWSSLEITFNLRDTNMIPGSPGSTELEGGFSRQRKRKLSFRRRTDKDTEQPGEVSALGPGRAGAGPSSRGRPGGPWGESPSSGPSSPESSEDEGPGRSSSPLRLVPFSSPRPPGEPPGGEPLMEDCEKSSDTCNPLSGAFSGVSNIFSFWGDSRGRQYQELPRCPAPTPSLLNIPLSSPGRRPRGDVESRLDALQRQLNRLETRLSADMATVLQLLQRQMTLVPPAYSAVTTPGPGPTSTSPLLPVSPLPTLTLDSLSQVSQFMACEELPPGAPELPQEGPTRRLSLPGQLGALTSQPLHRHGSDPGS
Outline: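 Quantitative HTS in hERG-U2OS cells: thallium entry through the channel reports activity, read as continuous 480/540 nm fluorescence over 2 min after stimulus addition.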
Further: nearly all actives have a fitted effect of over 50% in size.
Potency means the concentration at half of the fitted maximal effect.

`N[C@@H](CSSC[C@H](N)C(=O)O)C(=O)O` was tested. Which activity change, negative = inhibition [1] did it give?
The activity change, negative = inhibition was -15.1% [at 0.435 µM].

And the activity change, negative = inhibition [2]?
Its activity change, negative = inhibition is 5.27% [at 0.435 µM].

What does the source list for `CCCCCCCCCCCCCCNCCO`?
Potency [1]: 28.8 µM (active); Potency [2]: inactive

How did the Potency [1] turn out when `CC(=O)C=O` was run?
The Potency was “inactive”.

And the Potency [2]?
The Potency was “inactive”.

What does the source list for `NC1(c2ccc(-c3nc4ccn5c(=O)[nH]nc5c4cc3-c3ccccc3)cc2)CCC1`?
Potency [1]: inactive; Potency [2]: inactive

Which results are given for `Nc1ccc2cc3ccc(N)cc3nc2c1`?
Potency [1]: 564 nM (active) and 1.82 µM (active); Potency [2]: 3.99 µM (active)

`CC(O)C#CC(C)O` (stereo not drawn) was tested. Which Potency [3] did it give?
Its Potency is “inactive”.

`CC(=O)Nc1ccc(O)cc1` was tested. Which Potency [3] did it give?
Its Potency is “inactive”.

What does the source list for `CCCCN(C)C`?
Potency [1]: inactive; Potency [2]: inactive

For `C=C(c1ccc(C(=O)O)cc1)c1cc2c(cc1C)C(C)(C)CCC2(C)C`, which Potency [1] is on record?
The Potency was “inactive”.

And the Potency [2]?
The Potency was “inactive”.

With `CCN1CCN(c2cc(-c3ccc(F)cc3)c3c(n2)CCCCCC3)CC1` as the compound, how does the Potency [3] read?
The Potency was 4.65 µM (active).

With `CCCCOC(=O)C(C)CC` (stereo not drawn) as the compound, how does the Potency [3] read?
The Potency was “inactive”.

Which Potency [1] does the source give for `Cn1cnc2ncnc(N)c21` here?
Its Potency is 17.7 µM (active).

And the Potency [2]?
The Potency was “inactive”.

How did the activity change, negative = inhibition [3] turn out when `S=C(SSSSSSC(=S)N1CCCCC1)N1CCCCC1` was run?
The activity change, negative = inhibition was -18.7% [at 15.8 µM].

What does the source list for `c1ccc(Nc2cccc3ccccc23)cc1`?
Potency [1]: 6.41 µM (active) and 17.8 µM (active); Potency [2]: 36.1 µM (active) and 79.6 µM (active)

What does the source list for `[O]=[Zr]`?
Potency [1]: 35.4 µM (active); Potency [2]: inactive

`Cc1cccc(C)c1NC(=O)CN1CCN(CCCC(c2ccc(F)cc2)c2ccc(F)cc2)CC1` was tested. Which Potency [1] did it give?
Its Potency is “inactive”.

And the Potency [2]?
The Potency was “inactive”.

For `Clc1ccc(C(Cn2ccnc2)OCc2c(Cl)cccc2Cl)c(Cl)c1` (stereo not drawn), which Potency [3] is on record?
Its Potency is 7.56 µM (active).

With `CCc1ccc(O)c(C(C)(C)C)c1` as the compound, how does the Potency [1] read?
The Potency was 35.6 µM (active).

And the Potency [2]?
The Potency was “inactive”.

Which results are given for `C=CC(=O)OCCC#N`?
Potency [1]: inactive; Potency [2]: inactive

Which Potency [1] does the source give for `CC(C)(c1cc(Br)c(OCCO)c(Br)c1)c1cc(Br)c(OCCO)c(Br)c1` here?
Its Potency is 27.6 µM (active).

And the Potency [2]?
The Potency was 49.2 µM (active).

How did the Potency [3] turn out when `COC(=O)C1=C(C)NC(C)=C(C(=O)OCCCN2CCC(c3ccccc3)(c3ccccc3)CC2)C1c1cccc([N+](=O)[O-])c1` (stereo not drawn) was run?
The Potency was 1.51 µM (active).

For `CCCCCCS`, which Potency [3] is on record?
Its Potency is “inactive”.

Which results are given for `CSc1ccc2c(c1)N(CCC1CCCCN1C)c1ccccc1S2` (stereo not drawn)?
Potency [1]: 28.1 µM (active) and 15.5 µM (active); Potency [2]: inactive

`O=C1OC(OC(=O)c2cccnc2Nc2cccc(C(F)(F)F)c2)c2ccccc21` (stereo not drawn) was tested. Which Potency [1] did it give?
Its Potency is 9.77 µM (active).

And the Potency [2]?
The Potency was “inactive”.

With `CCCCCCCC/C=C\CCCCCCCC(=O)N(C)CC(=O)O` as the compound, how does the Potency [1] read?
Its Potency is “inactive”.

What about the Potency [2] of the same compound?
The Potency was “inactive”.

Which Potency [1] does the source give for `CCC1CCCCC1` here?
Its Potency is “inactive”.

And the Potency [2]?
The Potency was “inactive”.

Which Potency [1] does the source give for `CCCCOc1ccc(C(=O)CCN2CCCCC2)cc1` here?
Its Potency is “inactive”.

What about the Potency [2] of the same compound?
Its Potency is “inactive”.

Which Potency [1] does the source give for `CCOB(OCC)OCC` here?
The Potency was “inactive”.

What about the Potency [2] of the same compound?
Its Potency is “inactive”.

How did the Potency [3] turn out when `CCCCN(CCCC)CCC(O)c1cc2c(Cl)cc(Cl)cc2c2cc(C(F)(F)F)ccc12` (stereo not drawn) was run?
Its Potency is 1.07 µM (active).

With `CC(C)(C)CC(C)(C)c1ccccc1O` as the compound, how does the Potency [1] read?
The Potency was 35.8 µM (active).

What about the Potency [2] of the same compound?
The Potency was 63.6 µM (active).

What does the source list for `CCOC(=O)[C@@](C)(N)Cc1ccc(O)c(O)c1`?
Potency [1]: inactive; Potency [2]: inactive

`Cc1ccc(CCn2c3c(c4cc(Cl)ccc42)CN(C)CC3)cn1` was tested. Which Potency [3] did it give?
The Potency was 12 µM (active).

`Cc1cn[nH]c1` was tested. Which Potency [3] did it give?
Its Potency is “inactive”.

`Clc1ccc(C(c2ccccc2Cl)C(Cl)Cl)cc1` (stereo not drawn) was tested. Which Potency [1] did it give?
Its Potency is “inactive”.

And the Potency [2]?
Its Potency is “inactive”.

Which results are given for `CCCCCCCCCCCCCc1ccccc1`?
Potency [1]: inactive; Potency [2]: inactive

How did the Potency [2] turn out when `Oc1c(Br)cc(Br)c2cccnc12` was run?
The Potency was “inactive”.

For `C=CC/C=C/C/C=C/C/C=C/C`, which Potency [3] is on record?
The Potency was “inactive”.

And the Potency [2]?
The Potency was “inactive”.

Which results are given for `COc1cccc(O)c1`?
Potency [3]: inactive; Potency [2]: inactive

`O=C(Oc1ccccc1)c1cccc(C(=O)Oc2ccccc2)c1` was tested. Which Potency [2] did it give?
Its Potency is “inactive”.

`CCc1cccc(CC)c1NC(=O)C(=O)O` was tested. Which Potency [3] did it give?
Its Potency is “inactive”.

And the Potency [2]?
Its Potency is “inactive”.

How did the Potency [3] turn out when `C[C@H]1O[C@@H](O[C@H]2[C@@H](O)C[C@H](O[C@H]3[C@@H](O)C[C@H](O[C@H]4CC[C@@]5(C)[C@H](CC[C@@H]6[C@@H]5C[C@@H](O)[C@]5(C)[C@@H](C7=CC(=O)OC7)CC[C@]65O)C4)O[C@@H]3C)O[C@@H]2C)C[C@H](O)[C@@H]1O` was run?
The Potency was “inactive”.

For `C=CCCCCCCC=C`, which Potency [3] is on record?
The Potency was “inactive”.

For `CC1=C(/C=C/C(C)=C/C=C/C(C)=C\C=O)C(C)(C)CCC1`, which Potency [2] is on record?
The Potency was 30 µM (active).

With `C1CC(COCC2CO2)CCC1COCC1CO1` (stereo not drawn) as the compound, how does the Potency [2] read?
The Potency was “inactive”.

For `CCCN(CCc1cccs1)[C@H]1CCc2c(O)cccc2C1`, which Potency [3] is on record?
The Potency was 3.01 µM (active).

What about the Potency [2] of the same compound?
The Potency was “inactive”.

`Clc1nc2ccccc2s1` was tested. Which Potency [2] did it give?
The Potency was “inactive”.

What does the source list for `CCN(CC)CCCN(c1ccccc1)C1Cc2ccccc2C1`?
Potency [3]: 2.13 µM (active); Potency [2]: inactive

Which results are given for `CC(C)(C)C1=CC(=O)C=C(C(C)(C)C)C1=O`?
Potency [3]: inactive; Potency [2]: inactive
